Assay results reported in the supplement of paper PMC10849652.
The full data set covers some 7,900 targets. This sample favours those with a hit. About 0.6% of all pairs of compound and target were hits. Values without a mark were called inactive.

Columns and labels:
Assay in all cases: log2 fold change, soluble protein after heating vs DMSO (PISA); higher = thermal stabilisation; K562 cells, 10 uM, 30 min; active = over 0.2 and 3.5 SD of the protein, either way, in both replicates (recomputed)
[1] = compound: C#Cc1cccc(Nc2ncnc3cc(OCCOC)c(OCCOC)cc23)c1 [erlotinib]
Summary of the method: (§1)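 K562 cells at 2×10^6 cells/mL were given 10 μM compound for 30 min. Aliquots then went through 3 min of heating across 48°C-58°C, were pooled, and were extracted in PBS with 0.5% NP-40 at 4°C, and the supernatant after 21,000xg for 90 min was quantified by TMTpro 16plex LC-MS/MS with channel sums equalised. Thermal stability relative to control samples, from duplicates, is given as log2 fold change.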

[2] = compound: C/C(=N\NC(=O)C1=CC(=CC=C1)S(=O)(=O)N2CCOCC2)/C3=C(C=CC(=C3)Cl)O
Summary of the method: as §1

[3] = compound: C1=CC(=C(C=C1Cl)C2=NC3=NC=CN=C3C(=N2)NC4=CC=NC=C4)F
Summary of the method: as §1

[4] = compound: C1=CC(=CC=C1C2=NC3=C(N2)C=C(C=C3)C(=O)N)OC4=CC=C(C=C4)Cl
Summary of the method: as §1

[5] = compound: C1=CC2=C(C=CC(=C2)/C=C\3/C(=O)NC(=NCC4=CC=CS4)S3)N=C1
Summary of the method: as §1

[6] = compound: C1=CC2=NC=CN=C2C=C1/C=C/3\C(=O)NC(=O)S3
Summary of the method: as §1

[7] = compound: C1=CC=C(C=C1)C2=NC(=C(N2)C3=CC=NC=C3)C4=CC(=C(C=C4)Cl)O
Summary of the method: as §1

[8] = compound: C1=CC=C2C(=C1)C3=NNC4=CC=CC(=C43)C2=O
Summary of the method: as §1

[9] = compound: C1CCN(C1)C(=O)NC2=CC=CC(=C2)NC3=NC=C(C(=N3)NCCC4=CN=CN4)Br
Summary of the method: as §1

[10] = compound: C1CN(CCC1(CC2=CC=C(C=C2)Cl)N)C3=NC=NC4=C3C=CN4
Summary of the method: as §1

[11] = compound: C=CC(=O)N1CCC[C@@H](n2nc(-c3ccc(Oc4ccccc4)cc3)c3c(N)ncnc32)C1 [ibrutinib]
Summary of the method: as §1

[12] = compound: CC(=O)c1cnc2ccc(-c3cc(Cl)c(O)c(Cl)c3)nc2c1N[C@H]1CC[C@H](CN(C)C)CC1
Summary of the method: as §1

[13] = compound: CC(C)(C)Cn1c(N)nc2ccc(-c3[nH]c(C(C)(C)C)nc3-c3ccc(F)cc3)nc21 [ralimetinib]
Summary of the method: as §1

[14] = compound: CC(C)(O)CC(=O)NCCn1ccc2ncnc(Nc3ccc(Oc4cccc(C(F)(F)F)c4)c(Cl)c3)c21
Summary of the method: as §1

[15] = compound: CC(C)C1=C2N=C(C=C(N2N=C1)NCC3=CC=CC=C3)NCCCCCCN
Summary of the method: as §1

[16] = compound: CC(C)C[C@@H](C=O)NC(=O)[C@H](CC(C)C)NC(=O)[C@H](CC(C)C)NC(=O)OCc1ccccc1
Summary of the method: as §1

[17] = compound: CC1=C(C2=C(C=C1)C(=O)C3=CC=CC=C3N2CCCN)C
Summary of the method: as §1

[18] = compound: C1COCCN1CCN2C3=CC=CC=C3N=C2NC(=O)C4=CC(=CC=C4)[N+](=O)[O-] [IRAK-1-4 Inhibitor I]
Summary of the method: as §1

[19] = compound: CC(C)N(C[C@H]1O[C@@H](n2cnc3c(N)ncnc32)[C@H](O)[C@@H]1O)[C@H]1C[C@@H](CCc2nc3cc(C(C)(C)C)ccc3[nH]2)C1 [pinometostat]
Summary of the method: as §1

[20] = compound: CC1=C(C(CC(=O)N1)C2=CC=C(C=C2)C(F)(F)F)C(=O)NC3=C(C=C4C(=C3)C=NN4)F
Summary of the method: as §1

CCND3 (UniProt P30281)
Chain of UniProt P30281 (P30281 whole entry, looked up): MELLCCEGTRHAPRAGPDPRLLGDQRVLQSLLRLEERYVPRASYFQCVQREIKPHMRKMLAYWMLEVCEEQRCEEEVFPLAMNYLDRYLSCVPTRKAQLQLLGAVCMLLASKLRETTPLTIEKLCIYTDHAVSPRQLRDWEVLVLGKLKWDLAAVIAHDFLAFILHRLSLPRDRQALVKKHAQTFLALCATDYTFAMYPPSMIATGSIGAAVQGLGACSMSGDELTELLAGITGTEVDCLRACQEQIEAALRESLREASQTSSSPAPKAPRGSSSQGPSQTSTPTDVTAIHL
log2 fold change [1]: -0.028
log2 fold change [2]: -0.025
log2 fold change [3]: -0.081
log2 fold change [4]: 0.036
log2 fold change [5]: 0.143
log2 fold change [6]: 0.289
log2 fold change [7]: 0.047
log2 fold change [8]: -0.001
log2 fold change [9]: 0.09
log2 fold change [10]: -0.043
log2 fold change [11]: -0.063
log2 fold change [12]: 0.078
log2 fold change [13]: -0.076
log2 fold change [14]: 0
log2 fold change [15]: -0.303
log2 fold change [16]: 0.341
log2 fold change [17]: -0.088

CLCN7 (UniProt P51798)
Chain of UniProt P51798 (P51798 whole entry, looked up): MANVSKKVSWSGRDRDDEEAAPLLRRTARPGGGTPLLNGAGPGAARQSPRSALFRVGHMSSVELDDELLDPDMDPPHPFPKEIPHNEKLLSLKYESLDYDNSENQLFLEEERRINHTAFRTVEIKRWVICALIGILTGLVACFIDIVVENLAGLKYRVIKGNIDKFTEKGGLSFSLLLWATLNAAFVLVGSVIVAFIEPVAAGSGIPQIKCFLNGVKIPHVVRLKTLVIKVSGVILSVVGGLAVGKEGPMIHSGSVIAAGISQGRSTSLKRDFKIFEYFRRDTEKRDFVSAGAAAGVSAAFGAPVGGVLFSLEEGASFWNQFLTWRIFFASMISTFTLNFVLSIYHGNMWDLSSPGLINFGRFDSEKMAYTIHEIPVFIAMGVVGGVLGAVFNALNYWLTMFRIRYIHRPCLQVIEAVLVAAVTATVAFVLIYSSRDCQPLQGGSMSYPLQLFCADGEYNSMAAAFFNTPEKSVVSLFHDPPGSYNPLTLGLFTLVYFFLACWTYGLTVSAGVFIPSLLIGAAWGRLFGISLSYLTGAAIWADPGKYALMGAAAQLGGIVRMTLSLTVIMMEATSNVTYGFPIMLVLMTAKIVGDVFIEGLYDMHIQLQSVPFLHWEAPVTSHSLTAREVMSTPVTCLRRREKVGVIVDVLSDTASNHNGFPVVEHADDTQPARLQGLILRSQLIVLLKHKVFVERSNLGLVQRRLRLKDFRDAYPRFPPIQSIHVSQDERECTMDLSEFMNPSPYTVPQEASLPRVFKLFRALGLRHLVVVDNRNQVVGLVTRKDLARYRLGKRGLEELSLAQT
log2 fold change [1]: 0.079
log2 fold change [2]: 0.047
log2 fold change [3]: 0.075
log2 fold change [4]: -0.008
log2 fold change [5]: 0.023
log2 fold change [6]: 0.063
log2 fold change [7]: 0.076
log2 fold change [8]: -0.05
log2 fold change [9]: 0.016
log2 fold change [10]: 0.001
log2 fold change [18]: -0.01
log2 fold change [12]: -0.005
log2 fold change [13]: -0.055
log2 fold change [14]: -0.08
log2 fold change [15]: -0.91 (active)
log2 fold change [16]: 0
log2 fold change [19]: -0.051
log2 fold change [20]: 0.04
log2 fold change [17]: -0.092

CAV2 (UniProt P51636)
Chain of UniProt P51636 (P51636 whole entry, looked up): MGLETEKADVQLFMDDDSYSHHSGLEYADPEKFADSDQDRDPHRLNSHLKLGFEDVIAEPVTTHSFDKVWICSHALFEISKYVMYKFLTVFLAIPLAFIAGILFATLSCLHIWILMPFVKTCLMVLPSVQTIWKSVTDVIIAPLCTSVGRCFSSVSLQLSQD
log2 fold change [1]: -0.01
log2 fold change [2]: -0.066
log2 fold change [4]: 0.076
log2 fold change [5]: -0.018
log2 fold change [6]: -0.559
log2 fold change [8]: 0.057
log2 fold change [9]: 0.025
log2 fold change [10]: -0.021
log2 fold change [18]: -0.165
log2 fold change [11]: 0.105
log2 fold change [12]: 0.025
log2 fold change [15]: -0.073
log2 fold change [19]: 0.178
log2 fold change [20]: 0.028
log2 fold change [17]: 0.005

CDK19 (UniProt Q9BWU1)
Chain of UniProt Q9BWU1 (Q9BWU1 whole entry, looked up): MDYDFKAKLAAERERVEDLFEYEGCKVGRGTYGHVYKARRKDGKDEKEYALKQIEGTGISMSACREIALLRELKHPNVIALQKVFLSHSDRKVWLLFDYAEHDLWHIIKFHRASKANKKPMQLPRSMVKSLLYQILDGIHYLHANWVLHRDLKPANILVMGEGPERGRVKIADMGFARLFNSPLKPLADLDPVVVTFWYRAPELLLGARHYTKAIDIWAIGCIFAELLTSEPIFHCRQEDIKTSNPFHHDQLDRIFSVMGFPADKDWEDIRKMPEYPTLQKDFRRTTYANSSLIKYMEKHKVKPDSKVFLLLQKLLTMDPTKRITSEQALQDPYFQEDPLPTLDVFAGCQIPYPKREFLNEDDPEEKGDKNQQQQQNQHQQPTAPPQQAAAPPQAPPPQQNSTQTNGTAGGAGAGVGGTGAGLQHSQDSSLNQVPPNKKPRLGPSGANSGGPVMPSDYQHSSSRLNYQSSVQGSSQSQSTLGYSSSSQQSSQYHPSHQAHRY
log2 fold change [1]: -0.2
log2 fold change [2]: -0.116
log2 fold change [3]: 0.053
log2 fold change [4]: 0.268
log2 fold change [5]: 0.111
log2 fold change [7]: -0.167
log2 fold change [8]: 0.099
log2 fold change [9]: 0.003
log2 fold change [10]: 0.021
log2 fold change [12]: 0.541 (active)
log2 fold change [13]: -0.133
log2 fold change [14]: -0.02
log2 fold change [15]: 0.222
log2 fold change [16]: 0.074
log2 fold change [20]: -0.156
log2 fold change [17]: 0.119

CMTM3 (UniProt Q96MX0)
Chain of UniProt Q96MX0 (Q96MX0 whole entry, looked up): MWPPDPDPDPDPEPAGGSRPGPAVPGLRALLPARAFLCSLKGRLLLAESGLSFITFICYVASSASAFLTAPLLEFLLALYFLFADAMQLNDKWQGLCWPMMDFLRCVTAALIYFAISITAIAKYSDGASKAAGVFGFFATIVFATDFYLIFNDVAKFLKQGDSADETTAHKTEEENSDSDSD
log2 fold change [1]: 0.032
log2 fold change [2]: -0.055
log2 fold change [3]: 0.166
log2 fold change [4]: -0.044
log2 fold change [5]: 0.034
log2 fold change [6]: 0.066
log2 fold change [8]: -0.007
log2 fold change [9]: 0.002
log2 fold change [10]: 0.051
log2 fold change [18]: 0.021
log2 fold change [11]: 0.014
log2 fold change [12]: 0.003
log2 fold change [14]: -0.108
log2 fold change [15]: 0.068
log2 fold change [19]: 0
log2 fold change [20]: 0.12
log2 fold change [17]: -0.062

C19orf54 (UniProt Q5BKX5)
Chain of UniProt Q5BKX5 (Q5BKX5 whole entry, looked up): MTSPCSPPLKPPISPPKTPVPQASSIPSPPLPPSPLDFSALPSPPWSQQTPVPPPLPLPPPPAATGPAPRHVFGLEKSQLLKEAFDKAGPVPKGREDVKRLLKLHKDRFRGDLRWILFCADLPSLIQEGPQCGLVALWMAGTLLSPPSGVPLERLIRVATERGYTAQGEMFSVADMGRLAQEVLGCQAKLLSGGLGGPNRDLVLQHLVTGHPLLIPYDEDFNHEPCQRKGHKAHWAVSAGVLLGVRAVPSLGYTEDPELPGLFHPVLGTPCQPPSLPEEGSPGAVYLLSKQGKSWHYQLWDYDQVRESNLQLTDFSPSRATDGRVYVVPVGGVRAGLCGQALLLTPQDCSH
log2 fold change [1]: -0.094
log2 fold change [2]: -0.054
log2 fold change [3]: 0.024
log2 fold change [4]: 0.008
log2 fold change [5]: -0.005
log2 fold change [7]: -0.024
log2 fold change [8]: 0.026
log2 fold change [9]: -0.027
log2 fold change [10]: -0.543 (active)
log2 fold change [18]: 0.008
log2 fold change [12]: 0.045
log2 fold change [13]: 0.019
log2 fold change [14]: -0.003
log2 fold change [15]: -0.022
log2 fold change [16]: 0.08
log2 fold change [19]: -0.016
log2 fold change [17]: -0.054

CLPX (UniProt O76031)
Chain of UniProt O76031 (O76031 whole entry, looked up): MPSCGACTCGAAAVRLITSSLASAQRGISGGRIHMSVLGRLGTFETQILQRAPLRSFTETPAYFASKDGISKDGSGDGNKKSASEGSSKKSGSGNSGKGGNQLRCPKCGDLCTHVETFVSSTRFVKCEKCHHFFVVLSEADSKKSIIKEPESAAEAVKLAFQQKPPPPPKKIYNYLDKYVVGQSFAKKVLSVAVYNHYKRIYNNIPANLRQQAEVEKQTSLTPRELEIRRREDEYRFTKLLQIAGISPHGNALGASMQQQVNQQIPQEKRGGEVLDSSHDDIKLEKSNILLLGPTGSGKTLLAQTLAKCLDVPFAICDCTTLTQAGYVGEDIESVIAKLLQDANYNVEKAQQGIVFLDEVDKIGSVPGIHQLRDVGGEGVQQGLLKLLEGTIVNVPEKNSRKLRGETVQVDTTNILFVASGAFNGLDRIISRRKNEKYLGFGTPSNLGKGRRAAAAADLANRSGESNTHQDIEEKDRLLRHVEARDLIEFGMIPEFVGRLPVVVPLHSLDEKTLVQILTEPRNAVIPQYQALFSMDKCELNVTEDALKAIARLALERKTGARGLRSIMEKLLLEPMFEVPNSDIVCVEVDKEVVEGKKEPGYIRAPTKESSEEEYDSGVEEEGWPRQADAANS
log2 fold change [1]: -0.062
log2 fold change [2]: 0.056
log2 fold change [3]: 0.01
log2 fold change [4]: 0.004
log2 fold change [5]: -0.009
log2 fold change [6]: 0.036
log2 fold change [7]: -0.008
log2 fold change [8]: -0.034
log2 fold change [9]: -0.03
log2 fold change [10]: -0.003
log2 fold change [18]: 0.002
log2 fold change [12]: 0.006
log2 fold change [13]: -0.03
log2 fold change [14]: -0.02
log2 fold change [15]: 0.048
log2 fold change [16]: -0.055
log2 fold change [19]: -0.026
log2 fold change [20]: 0.004
log2 fold change [17]: 0.012

CLN5 (UniProt O75503)
Chain of UniProt O75503 (O75503 whole entry, looked up): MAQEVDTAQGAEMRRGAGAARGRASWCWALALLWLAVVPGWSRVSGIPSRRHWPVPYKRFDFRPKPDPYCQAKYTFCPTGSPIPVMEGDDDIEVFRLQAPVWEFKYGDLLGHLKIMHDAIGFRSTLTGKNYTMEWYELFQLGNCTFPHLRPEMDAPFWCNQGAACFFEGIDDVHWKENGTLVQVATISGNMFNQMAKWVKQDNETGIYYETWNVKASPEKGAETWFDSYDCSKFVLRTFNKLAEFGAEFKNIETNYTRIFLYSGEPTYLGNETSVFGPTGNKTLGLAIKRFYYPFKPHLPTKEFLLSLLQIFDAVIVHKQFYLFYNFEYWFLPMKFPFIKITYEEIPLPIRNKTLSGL
log2 fold change [1]: 0.146
log2 fold change [2]: -0.049
log2 fold change [3]: 0.063
log2 fold change [4]: 0.103
log2 fold change [5]: 0.023
log2 fold change [6]: 0.016
log2 fold change [8]: 0.15
log2 fold change [9]: -0.02
log2 fold change [10]: -0.285
log2 fold change [18]: 0.023
log2 fold change [12]: -0.03
log2 fold change [14]: 0.001
log2 fold change [15]: -0.62
log2 fold change [19]: -0.062
log2 fold change [20]: -0.039
log2 fold change [17]: -0.028

CLCN3 (UniProt P51790)
Chain of UniProt P51790 (P51790 whole entry, looked up): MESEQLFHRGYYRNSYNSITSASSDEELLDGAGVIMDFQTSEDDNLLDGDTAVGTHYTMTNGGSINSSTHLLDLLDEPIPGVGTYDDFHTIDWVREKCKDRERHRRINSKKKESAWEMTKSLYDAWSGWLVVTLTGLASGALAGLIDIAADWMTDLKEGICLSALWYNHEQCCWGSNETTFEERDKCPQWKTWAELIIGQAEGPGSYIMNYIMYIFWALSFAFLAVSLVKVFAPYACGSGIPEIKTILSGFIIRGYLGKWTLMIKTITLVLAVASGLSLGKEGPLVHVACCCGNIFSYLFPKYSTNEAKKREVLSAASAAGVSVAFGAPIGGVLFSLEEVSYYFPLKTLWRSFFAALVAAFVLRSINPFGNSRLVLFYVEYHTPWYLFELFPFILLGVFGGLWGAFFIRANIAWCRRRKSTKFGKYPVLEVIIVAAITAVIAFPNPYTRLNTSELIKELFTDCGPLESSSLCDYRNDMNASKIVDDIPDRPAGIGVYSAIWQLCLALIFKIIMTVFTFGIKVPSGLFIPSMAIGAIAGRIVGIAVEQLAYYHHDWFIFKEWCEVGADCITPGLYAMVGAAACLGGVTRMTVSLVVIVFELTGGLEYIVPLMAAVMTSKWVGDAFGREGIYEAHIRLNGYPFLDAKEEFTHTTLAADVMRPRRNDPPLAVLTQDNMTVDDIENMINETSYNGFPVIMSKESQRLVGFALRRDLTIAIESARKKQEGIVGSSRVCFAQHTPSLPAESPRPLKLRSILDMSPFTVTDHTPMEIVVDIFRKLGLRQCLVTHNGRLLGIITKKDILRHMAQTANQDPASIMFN
log2 fold change [1]: -0.024
log2 fold change [2]: 0.079
log2 fold change [3]: -0.053
log2 fold change [4]: -0.045
log2 fold change [5]: 0.023
log2 fold change [6]: 0.07
log2 fold change [7]: -0.01
log2 fold change [8]: -0.03
log2 fold change [9]: -0.032
log2 fold change [10]: 0.055
log2 fold change [18]: 0.014
log2 fold change [12]: -0.062
log2 fold change [13]: -0.076
log2 fold change [14]: 0.015
log2 fold change [15]: -0.05
log2 fold change [16]: -0.039
log2 fold change [19]: -0.031
log2 fold change [20]: -0.045
log2 fold change [17]: -0.053
